Experimental data from article PMC8384837, “Expanding the binding specificity for RNA recognition by a PUF domain”.

How the values were obtained:
Assay in all cases: yeast three-hybrid, YBZ-1, SC-Leu-His + 0.5 mM 3-AT, 4 days
Settings in all cases: tags: N-Gal4 AD-HA kept; label: inside an RPR1-promoter hybrid RNA with tandem MS2 sites; ssRNA
PUM1 PUF domain R7-LNS = PUM1 PUF domain R7-LNS (Homo sapiens, UniProt Q14671 828-1176, S1079L;E1083S)
How it was run: (§1)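 Pumilio-1 PUF domain libraries, randomized (NNK) at the three base-contacting residues of each repeat, were co-expressed with matching RNA elements from a centromeric plasmid in strain YBZ-1 (LexA–MS2 coat fusion, HIS3 reporter). Transformants were plated on SC-Leu (input) and SC-Leu-His + 0.5 mM 3-AT (selection) for four days, and repeat regions were PCR-amplified and Illumina-sequenced. The interaction score is the log2 change in variant frequency from input to selection, with pseudocount 1 where absent.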

PUM1 PUF domain R7-LSC = PUM1 PUF domain R7-LSC (Homo sapiens, UniProt Q14671 828-1176, S1079L;N1080S;E1083C)
How it was run: as §1

PUM1 PUF domain R7-CRR = PUM1 PUF domain R7-CRR (Homo sapiens, UniProt Q14671 828-1176, S1079C;N1080R;E1083R)
How it was run: as §1

PUM1 PUF domain R7-RRR = PUM1 PUF domain R7-RRR (Homo sapiens, UniProt Q14671 828-1176, S1079R;N1080R;E1083R)
How it was run: as §1

PUM1 PUF domain R6-SFG = biological target: T1, PUM1 PUF domain R6-SFG (Homo sapiens, UniProt Q14671 828-1176, N1043S;Y1044F;Q1047G)
T1 sequence: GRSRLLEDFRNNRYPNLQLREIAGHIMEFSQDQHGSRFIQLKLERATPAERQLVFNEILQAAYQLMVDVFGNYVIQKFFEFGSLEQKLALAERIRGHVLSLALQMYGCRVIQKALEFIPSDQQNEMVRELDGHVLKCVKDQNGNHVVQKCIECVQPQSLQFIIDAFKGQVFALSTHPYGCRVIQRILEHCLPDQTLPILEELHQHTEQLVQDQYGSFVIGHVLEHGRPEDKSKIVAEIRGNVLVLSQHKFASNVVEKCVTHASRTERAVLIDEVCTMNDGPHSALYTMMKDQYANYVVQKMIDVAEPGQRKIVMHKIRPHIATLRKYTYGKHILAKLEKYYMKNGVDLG
How it was run: as §1

PUM1 PUF domain R4-PWS = PUM1 PUF domain R4-PWS (Homo sapiens, UniProt Q14671 828-1176, N971P;H972W;Q975S)
How it was run: as §1

PUM1 PUF domain R8-SYW = PUM1 PUF domain R8-SYW (Homo sapiens, UniProt Q14671 828-1176, N1122S;Q1126W)
How it was run: as §1

PUM1 PUF domain R3-SHG = PUM1 PUF domain R3-SHG (Homo sapiens, UniProt Q14671 828-1176, C935S;R936H;Q939G)
How it was run: as §1

PUM1 PUF domain R7-QFR = PUM1 PUF domain R7-QFR (Homo sapiens, UniProt Q14671 828-1176, S1079Q;N1080F;E1083R)
How it was run: as §1

PUM1 PUF domain R4-PFS = PUM1 PUF domain R4-PFS (Homo sapiens, UniProt Q14671 828-1176, N971P;H972F;Q975S)
How it was run: as §1

Which results are given for “GGCUAGAACUAGUGGAUCCCCCGGCGCCCGGCGGCUCGAGCCCGGGUAAGUUUAAAUAGUCUGCAUGCCGCCGGGCGCCAUGCCUGCAGGUCGACUCUAGAAAACAUG”?
binding signal (PUM1 PUF domain R7-LNS): 5.15 log2 enrichment (interaction score); binding signal (PUM1 PUF domain R7-LSC): 4.33 log2 enrichment (interaction score); binding signal (PUM1 PUF domain R7-CRR): 2.87 log2 enrichment (interaction score); binding signal (PUM1 PUF domain R7-RRR): 3.77 log2 enrichment (interaction score)

Which binding signal (PUM1 PUF domain R6-SFG) does the source give for “GGCUAGAACUAGUGGAUCCCCCGGCGCCCGGCGGCUCGAGCCCGGGUAAGUGUAAAUAGUCUGCAUGCCGCCGGGCGCCAUGCCUGCAGGUCGACUCUAGAAAACAUG” here?
Its binding signal is 4.88 log2 enrichment (interaction score).

And the binding signal (PUM1 PUF domain R4-PWS)?
The binding signal was 6.05 log2 enrichment (interaction score).

And the binding signal (PUM1 PUF domain R8-SYW)?
The binding signal was 3.33 log2 enrichment (interaction score).

What about the binding signal (PUM1 PUF domain R3-SHG) of the same sequence?
Its binding signal is 3.6 log2 enrichment (interaction score).

For “GGCUAGAACUAGUGGAUCCCCCGGCGCCCGGCGGCUCGAGCCCGGGUAAGUGUAAUUAGUCUGCAUGCCGCCGGGCGCCAUGCCUGCAGGUCGACUCUAGAAAACAUG”, which binding signal (PUM1 PUF domain R3-SHG) is on record?
Its binding signal is 0.72 log2 enrichment (interaction score).

“GGCUAGAACUAGUGGAUCCCCCGGCGCCCGGCGGCUCGAGCCCGGGUAAGUCUAAAUAGUCUGCAUGCCGCCGGGCGCCAUGCCUGCAGGUCGACUCUAGAAAACAUG” was tested. Which binding signal (PUM1 PUF domain R7-QFR) did it give?
Its binding signal is 2.43 log2 enrichment (interaction score).

And the binding signal (PUM1 PUF domain R7-LNS)?
The binding signal was 0.35 log2 enrichment (interaction score).

And the binding signal (PUM1 PUF domain R7-CRR)?
The binding signal was 0.18 log2 enrichment (interaction score).

And the binding signal (PUM1 PUF domain R7-RRR)?
The binding signal was 3.52 log2 enrichment (interaction score).

For “GGCUAGAACUAGUGGAUCCCCCGGCGCCCGGCGGCUCGAGCCCGGGUAAGUGUAAGUAGUCUGCAUGCCGCCGGGCGCCAUGCCUGCAGGUCGACUCUAGAAAACAUG”, which binding signal (PUM1 PUF domain R3-SHG) is on record?
Its binding signal is 2.83 log2 enrichment (interaction score).

With “GGCUAGAACUAGUGGAUCCCCCGGCGCCCGGCGGCUCGAGCCCGGGUAAGUGUACAUAGUCUGCAUGCCGCCGGGCGCCAUGCCUGCAGGUCGACUCUAGAAAACAUG” as the sequence, how does the binding signal (PUM1 PUF domain R4-PFS) read?
Its binding signal is 5.13 log2 enrichment (interaction score).

And the binding signal (PUM1 PUF domain R4-PWS)?
The binding signal was 4.61 log2 enrichment (interaction score).

For “GGCUAGAACUAGUGGAUCCCCCGGCGCCCGGCGGCUCGAGCCCGGGUAAGUGUAUAUAGUCUGCAUGCCGCCGGGCGCCAUGCCUGCAGGUCGACUCUAGAAAACAUG”, which binding signal (PUM1 PUF domain R4-PFS) is on record?
The binding signal was 4.11 log2 enrichment (interaction score).
